DT40 TDP1 CPT = DT40-hTDP1 cell growth loss with CPT. chicken DT40 Tdp1-/-;hTDP1 cells + 20 nM CPT, ATP luminescence, 48 h. Potency, µM (titrated, usually from 46.2 µM), inactives show top-dose activity change, negative = growth inhibition, actives largely listed as inhibitors. hit rate 12% among 420,000. AID 686979; note: % is set by controls: 0 for no effect and ±100 for the full control effect; nearly all actives have a fitted effect of over 55% in size
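Chicken DT40 Tdp1-/- cells complemented with human TDP1, 400 cells/well, exposed to compounds plus 20 nM camptothecin for at least 48 h at 37 C; viability read as ATP content by CellTiter-Glo luminescence.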
TGFb inhibitor = TGF-b pathway inhibition | HepG2 CAGA-GFP TGF-b/SMAD3 reporter, GFP fluorescence, 18 h; TGF-beta stimulated, 500 pg/mL final | Potency, µM (top dose mostly 46.1 µM), for inactives: at the top dose activity, negative = inhibition, actives largely listed as inhibitors | hit rate 1.2% among 410,000; note: % is set by controls: 0 for no effect and ±100 for the full control effect; nearly all actives have a fitted effect of over 65% in size
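Per well, imaged GFP fluorescence of HEPG2 CAGA-GFP cells gives the signal; cells get compound, then TGF-beta (500 pg/mL final), 18 h at 37 degrees C; %Activity versus -TGF-beta and +DMSO controls.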
HepG2 tox = kills HepG2 cells in TGF-b inhibitor counter-screen. HepG2 CAGA-GFP viability, ATP luminescence, 18 h. Potency, µM (highest dose often 46.1 µM), without a hit: top-dose activity change, negative = cytotoxicity, most hits filed as cytotoxic. hit rate 0.76% among 410,000. AID 588856
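HepG2 CAGA-GFP cells (1000/well, DMEM with 1% FBS) received compound, then TGF-beta at 500 pg/mL final, and were incubated 18 hours at 37 degrees C. Viability was read by CellTiter-Glo luminescence. Media-only wells were set as complete cell-killing and DMSO as no toxicity.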
DT40 TDP1 no CPT = qHTS for Inhibitors of human tyrosyl-DNA phosphodiesterase 1 (TDP1): qHTS in cells in absence of CPT. DT40 Tdp1-/- hTDP1 cells, no CPT, ATP luminescence, 48 h. Potency, µM (doses to about 46.2 µM), for the others: at the top dose activity change, negative = growth inhibition, usual class: inhibitors. hit rate 15% among 420,000. AID 686978, 2013; note: % is set by controls: 0 for no effect and ±100 for the full control effect; nearly all actives have a fitted effect of over 55% in size
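A cellular qHTS used chicken DT40 cells lacking endogenous Tdp1 but carrying stably transfected human TDP1. Compounds were applied without camptothecin, and cell growth kinetics were judged by ATP-dependent luminescence after ≥48 hr.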
HT1080 IDH1KD tx = toxicity to HT-1080 IDH1 knockdown cells (counter line) | HT-1080 IDH1 knockdown viability, ATP luminescence, 48 h | Potency, µM (doses to about 46.1 µM), for inactives: at the top dose activity, negative = toxicity, most hits filed as cytotoxic | hit rate 2% among 360,000 | AID 686971;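 note: 0% = DMSO wells and -100% = cell-free medium wells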
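Cytotoxicity counter-line: IDH1KD HT-1080, 48 h, CellTiter-Glo. Curves classed by r2, magnitude and activity.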
HT1080-NT tox = kills 2HG-producing HT-1080-NT fibrosarcoma cells. HT-1080-NT fibrosarcoma viability, CellTiter-Glo ATP luminescence, 48 h. Potency, µM (titrated, usually from 46.1 µM), without a hit: at the highest dose activity, negative = less viability, most hits filed as cytotoxic. hit rate 1.6% among 360,000. AID 686970;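 note: NT is the 2HG producing partner of a matched IDH1 knockdown line; 0% = DMSO-treated cells and -100% = media-only wells without cells; nearly all actives have a fitted effect of over 55% in size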
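HT-1080-NT fibrosarcoma cells (2HG-overproducing), 750 cells/well in RPMI with 5% FBS, dosed after 2 h and incubated 48 h at 37C. CellTiter-Glo luminescence normalized to DMSO and no-cell wells; concentration-response curves fitted and classed.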
An asterisk follows results filed as active; ? = inconclusive; . = no result shown; ! = not confirmed by another sample; [ ] = another dose, or the depositor's remark. In the library only some 17% were active in any assay of this set; here they are far more common. Calls come from the whole dose curve; as a rule, active = well fitted curve in the direction sought with a large enough effect; inconclusive = small, poorly fitted or top-dose-only effect, or another doubt; inactive = no such curve, though single readings can be large; an effect the other way counts as inactive or inconclusive. Potency is the fitted concentration of half-maximal effect.

SMILES | DT40 TDP1 CPT | TGFb inhibitor | HepG2 tox | DT40 TDP1 no CPT | HT1080 IDH1KD tx | HT1080-NT tox
CC(OC(=O)c1ccc(-n2cnnn2)cc1)C(=O)Nc1ccc(F)c(F)c1F (configuration not stated) | -22% | 17% | 17% | -7% | 4% | -5%
COc1ccccc1C1CN(Cc2cnn(C)c2C)Cc2ccccc2O1 (configuration not stated) | -2%[9.04 µM] | . | . | -21% | . | .
Cc1cc2c(c(C)c1Cl)C(c1ccc3c(c1)OCO3)CC(O)(c1ccccc1)O2 (configuration not stated) | . | 20µM* | 18µM* | . | . | .
COc1ccc(C2=Cc3ccccc3C(CC(=O)C3CC3)N2c2ccc(-c3cc(OC)c(OC)c(OC)c3)cc2)cc1 (configuration not stated) | -11% | . | . | -6% | 4% | 13%
COc1ccc2cc(C(c3nnnn3C3CCCC3)N3CCc4ccccc4C3)c(=O)[nH]c2c1 (configuration not stated) | ? | -25% | -12% | 18µM* | -2% | -24%
COCCn1c(SCC(=O)c2cc(C)n(C)c2C)nc2ccccc2c1=O | ? | -4% | -20% | 13µM* | -17% | -16%
C=CCN1C(=O)c2ccc(C(=O)OCC(=O)Nc3ccc(S(N)(=O)=O)cc3)cc2C1=O | 14% | 1% | -1% | 0% | 10% | 8%
CNC(=S)Nc1ccc(N2CCN(c3ccc(C(F)(F)F)cn3)CC2)nc1 | ? | -22% | -8% | 26µM* | -3% | -6%
CN(C(=O)c1ccc(NC(=O)Cc2cccc(NC(=O)C3CCCN(C(=O)CCc4ccccc4)C3)c2)cc1)C1CCCC1 (configuration not stated) | 29µM* | ? | 1% | ? | -1% | -2%
Oc1ccccc1C1CC(c2cccs2)=NC(c2cccc(Br)c2)N1 (configuration not stated) | 15µM* | 20µM* | -61% | 21µM* | ? | ?
C#CCOc1nc(C)cc(C)c1S(=O)(=O)c1ccccc1C | 4% | 0% | -20% | -2% | 0% | -13%
CCn1c(C)c(C2=CCN(S(=O)(=O)c3ccc(C)cc3)CC2)c2ccccc21 | ? | 0% | -9% | 18µM* | 15% | 6%
O=C(Nc1ccccc1C(=O)O)c1cccc(NC(=O)c2ccccc2Cl)c1 | -22% | 5% | 8% | ? | 1% | 0%
O=C(NC1CCCCC1)c1ccc2c(c1)sc1nc(-c3ccc(F)cc3)cn12 | 13µM* | 13% | -23% | 15µM* | . | .
COc1ccc(-n2c(SCC(=O)Nc3nccs3)nnc2-c2ccc(Cl)cc2)cc1 | -25% | -4% | 6% | 4% | 27% | 17%
CCOc1cc(CNC2CCCC2)ccc1OCc1ccccc1Cl | 13µM* | ? | -92% | 21µM* | -15% | 12%
C/C(=N\Nc1nc2ccccc2[nH]1)c1ccc2c(c1)OCO2 | 15µM* | ? | -28% | 26µM* | ? | ?
O=C(NCc1ccccc1Cl)c1cnc2sc(N3CCCCC3)nn2c1=O | 13µM* | -20% | -3% | 9.2µM* | . | .
COc1ccc(OC)c(-c2csc(N(CC3CCCO3)C(=O)C3CCCCC3)n2)c1 (configuration not stated) | 21µM* | -8% | -6% | 18µM* | -5% | 0%
COc1ccc(-c2nc3c(c(SC)n2)Cc2c(CO)cnc(C)c2O3)cc1 | -6% | 18% | 1% | -10% | . | .
Cc1nn(C)c(C)c1/C=C/C(=O)O | 2% | 0% | 0% | 6% | 7% | 3%
C=CCSc1nc2ccsc2c(=O)n1-c1cccnc1 | -30% | ? | 2% | -9% | 0% | 3%
COCCCNC(=O)c1ccc(Cn2c(=O)c3ccccc3n(CC(=O)NCCc3ccc(OC)c(OC)c3)c2=O)cc1 | 23µM* | -3% | 9% | 18µM* | 2% | -10%
COc1ccc(CCNC(=O)Cc2cccc(C(F)(F)F)c2)cc1OC | -15% | 2% | -1% | ? | 4% | 6%
COc1ccc2cc3cc(C(=O)NCCCN4CCC(C)CC4)oc3nc2c1 | ? | 0% | -5% | 2.6µM* | -24% | -25%
SMILES | DT40 TDP1 CPT | TGFb inhibitor | HepG2 tox | DT40 TDP1 no CPT | HT1080 IDH1KD tx | HT1080-NT tox
Cc1ccc(-c2nc3ccccc3n2C)o1 | ? | -3% | -62% | ? | -18% | -29%
Cc1nnc(-c2cccc(Br)c2)c2cn(-c3ccccc3)nc12 | 23µM* | -1% | -17% | ? | -14% | -4%
CCN(CC)C(=O)Cn1cc(C(=O)C(=O)Nc2ccc3c(c2)OCCO3)c2ccccc21 | 18µM* | 0% | 3% | 23µM* | ? | ?
CO/N=C/c1ccc(N2CCN(C(=O)c3ccc(F)cc3)CC2)c([N+](=O)[O-])c1 | 15µM* | -1% | -13% | 15µM* | -13% | 6%
CCC1(C2CCN(Cc3c(C)[nH]c4ccccc34)CC2)NC(=O)N(Cc2ccc3c(c2)OCO3)C1=O (configuration not stated) | 23µM* | . | . | 16µM* | . | .
CCN(CC(=O)Nc1ccc(NC(C)=O)cc1)C(=O)c1ccccc1SCC(=O)N1CCCC1 | -21% | 1% | 1% | -7% | 1% | -3%
CSc1nccc(NC(=O)c2cccc(Br)c2)n1 | -5% | -21% | -15% | 21µM* | -10% | -22%
CC(C)CCN1C(Nc2ccccc2)=NC[C@@H]1Cc1ccccc1 | ? | -26% | 12% | 16µM* | -2% | -17%
CCOC(=O)CN1C(=O)C(Sc2n[nH]c(-c3ccccc3)n2)CCc2ccccc21 (configuration not stated) | 21µM* | -15% | -18% | 21µM* | -3%[9.24 µM] | ?
COC(=O)c1ccc2c(=O)n3nc(Nc4ccc(F)cc4F)sc3nc2c1 | 12% | 1% | -7% | 6% | . | .
Cc1ccc(-c2cc(C(=O)Nc3cccc(S(=O)(=O)N(C)C)c3)c3ccccc3n2)o1 | ? | -21% | -8% | 16µM* | -4% | -7%
Nc1c(Cl)cc(C=O)cc1Cl | 15% | 6% | 0% | 6% | . | .
COc1ccccc1Nc1nc(-c2ccccc2O)nc2ccccc12 | ? | -3% | -7% | ? | 18% | 14%

Compound activity from PubChem BioAssay.
